Test results reported in the supplement of paper PMC10849652.
The full data set covers some 8,800 targets. This sample favours those with a hit. About 0.5% of all pairs of compound and target were hits.

Experiments:
Test in all cases: log2 fold change, soluble protein after heating vs DMSO (PISA); higher = thermal stabilisation; K562 lysate, 10 uM; active = over 0.2 and 3.5 SD of the protein, either way, in both replicates (recomputed)
[1] = compound: CN1CC[C@H](c2c(O)cc(O)c3c(=O)cc(-c4ccccc4Cl)oc23)[C@H](O)C1 [alvocidib]
In short: (§1)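 Quantification was by TMTpro 16plex LC-MS/MS with equalised channel sums, applied to the supernatant after 21,000xg for 90 min. Samples were crude K562 extract at 1 mg/mL protein in PBS pH 7.4 with 1 mM MgCl2, treated with 10 μM compound for 30 min, heated for 3 min across 48°C-58°C, pooled and brought to 0.5% NP-40 at 4°C. Values are log-two fold changes in thermal stability relative to solvent controls, from duplicates.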

[2] = compound: CN1CCc2c(c3ccccc3n2Cc2ccc(C(=O)NO)cc2)C1 [Tubastatin A]
In short: as §1

[3] = compound: CNC(=O)C1=CC=CC=C1NC2=NC(=NC=C2Cl)NC3=C(C=C(C=C3)N4CCOCC4)OC
In short: as §1

[4] = compound: CNC(=O)c1ccc(Nc2ncc(C(F)(F)F)c(NCc3nccnc3N(C)S(C)(=O)=O)n2)cc1 [defactinib]
In short: as §1

[5] = compound: CNc1nc(-c2ccc3c(N)n[nH]c3c2)cc(N2C[C@@H](C(=O)NC3CCCCC3)CC[C@H]2C)n1
In short: as §1

[6] = compound: COC(=O)N[C@@H](C)CNc1nccc(-c2cn(C(C)C)nc2-c2cc(Cl)cc(NS(C)(=O)=O)c2F)n1 [encorafenib]
In short: as §1

[7] = compound: COC(=O)[C@H](CCSC)NC(=O)C1=C(C=C(C=C1)NC[C@H](CS)N)C2=CC=CC=C2
In short: as §1

[8] = compound: COc1cc(Nc2ncc3c(n2)-c2ccc(Cl)cc2C(c2c(F)cccc2OC)=NC3)ccc1C(=O)O [alisertib]
In short: as §1

[9] = compound: COc1cc2nc(-c3cc(F)ccc3O)nc(N[C@@H]3CNC[C@H]3C(C)(C)O)c2cc1OC
In short: as §1

[10] = compound: COc1cc2ncnc(Nc3ccc(F)c(Cl)c3)c2cc1OCCCN1CCOCC1 [gefitinib]
In short: as §1

Measured: log2 fold change

TPD52L2 isoform 7 (UniProt O43399)
Sequence of UniProt O43399 (O43399 whole entry, looked up): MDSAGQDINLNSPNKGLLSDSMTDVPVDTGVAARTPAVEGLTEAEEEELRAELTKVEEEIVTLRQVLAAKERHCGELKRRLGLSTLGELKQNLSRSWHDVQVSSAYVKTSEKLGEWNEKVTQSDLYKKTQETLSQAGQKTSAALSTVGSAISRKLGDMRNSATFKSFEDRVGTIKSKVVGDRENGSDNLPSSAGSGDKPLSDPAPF
inactive: [1] -0.043 | [2] 0.062 | [3] -0.005 | [4] 0.023 | [5] 0.086 | [6] -0.026 | [7] 0.008 | [8] -0.01 | [9] 0.037 | [10] 0.02

UBAP2 (UniProt Q5T6F2)
inactive: [1] -0.081 | [2] 0.026 | [3] -0.026 | [4] -0.003 | [5] 0.005 | [6] 0.033 | [7] -0.021 | [8] 0.005 | [9] 0.011 | [10] 0.014

TUBB6 (UniProt Q9BUF5)
inactive: [1] 0.023 | [2] -0.064 | [3] 0.015 | [4] 0.034 | [5] 0.023 | [6] 0.017 | [7] 0.056 | [8] 0.028 | [9] 0.011 | [10] -0.024

TTF2 (UniProt Q9UNY4)
inactive: [1] -0.018 | [2] -0.055 | [3] 0.05 | [4] 0.069 | [5] 0.005 | [6] -0.018 | [7] -0.01 | [8] 0.005 | [9] 0.056 | [10] 0.002

TCF12 isoform 3 (UniProt Q99081)
inactive: [1] -0.045 | [2] -0.129 | [3] 0.009 | [4] -0.007 | [5] -0.013 | [6] 0.039 | [7] -0.043 | [8] 0.004 | [9] -0.025 | [10] 0.028

TYW3 (UniProt Q6IPR3)
Sequence of UniProt Q6IPR3 (Q6IPR3 whole entry, looked up): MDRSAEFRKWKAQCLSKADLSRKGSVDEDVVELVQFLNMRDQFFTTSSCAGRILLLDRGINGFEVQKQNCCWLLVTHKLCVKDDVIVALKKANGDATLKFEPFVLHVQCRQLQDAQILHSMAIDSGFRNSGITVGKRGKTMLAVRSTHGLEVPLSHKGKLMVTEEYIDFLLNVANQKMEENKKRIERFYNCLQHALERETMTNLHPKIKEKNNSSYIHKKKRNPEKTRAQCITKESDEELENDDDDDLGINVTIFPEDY
inactive: [1] -0.033 | [2] 0.014 | [3] -0.007 | [4] -0.021 | [5] 0.061 | [6] 0.027 | [7] -0.064 | [8] -0.03 | [9] 0.019 | [10] 0.01

TSFM (UniProt P43897)
Sequence of UniProt P43897 (P43897 whole entry, looked up): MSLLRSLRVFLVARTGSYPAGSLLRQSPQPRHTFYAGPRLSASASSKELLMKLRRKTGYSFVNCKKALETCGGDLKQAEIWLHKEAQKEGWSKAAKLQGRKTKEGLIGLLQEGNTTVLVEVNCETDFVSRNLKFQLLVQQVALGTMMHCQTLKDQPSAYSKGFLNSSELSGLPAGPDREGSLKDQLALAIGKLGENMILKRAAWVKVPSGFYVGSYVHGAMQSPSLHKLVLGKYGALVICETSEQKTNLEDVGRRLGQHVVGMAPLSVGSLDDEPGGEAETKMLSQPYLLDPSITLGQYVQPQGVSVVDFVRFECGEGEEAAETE
inactive: [1] 0.036 | [2] -0.088 | [3] 0.017 | [4] 0.015 | [5] 0.01 | [6] -0.017 | [7] 0.13 | [8] -0.021 | [9] 0.017 | [10] 0.018

TSPAN3 (UniProt O60637)
Sequence of UniProt O60637 (O60637 whole entry, looked up): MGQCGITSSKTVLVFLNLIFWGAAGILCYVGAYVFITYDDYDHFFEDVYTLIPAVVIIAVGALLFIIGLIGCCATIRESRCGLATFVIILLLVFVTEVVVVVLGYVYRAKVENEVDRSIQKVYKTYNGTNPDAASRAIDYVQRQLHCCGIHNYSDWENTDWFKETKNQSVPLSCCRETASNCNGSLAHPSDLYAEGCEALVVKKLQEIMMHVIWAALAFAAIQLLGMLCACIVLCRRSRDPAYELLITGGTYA
inactive: [1] 0.193 | [2] -0.081 | [3] 0.027 | [4] 0.096 | [5] 0.091 | [6] -0.015 | [7] 0.026 | [8] -0.231 | [9] 0.042 | [10] 0.049

TMEM164 (UniProt Q5U3C3)
inactive: [1] -0.393 | [2] 0.05 | [3] -0.039 | [4] 0.007 | [5] 0.333 | [6] -0.107 | [7] 0.185 | [8] -0.075 | [9] 0.021 | [10] -0.063

TRAF2 isoform 2 (UniProt Q12933)
inactive: [1] -0.006 | [2] -0.006 | [3] 0.025 | [4] -0.013 | [5] 0.01 | [6] 0.004 | [7] -0.198 | [8] 0.003 | [9] -0.007 | [10] -0.04

TNPO3 (UniProt Q9Y5L0)
inactive: [1] 0.003 | [2] -0.04 | [3] 0 | [4] -0.007 | [5] -0.007 | [6] 0 | [7] -0.108 | [8] -0.001 | [9] 0.023 | [10] -0.018

TPM3 (UniProt P06753)
inactive: [1] 0.048 | [2] 0.049 | [3] -0.015 | [4] 0.044 | [5] -0.003 | [6] -0.048 | [7] -0.02 | [8] -0.007 | [9] 0 | [10] 0.008

TPP2 (UniProt Q5VZU9)
inactive: [1] -0.099 | [2] -0.121 | [3] 0.092 | [4] 0.062 | [5] 0.068 | [6] -0.076 | [7] 0.058 | [8] 0.006 | [9] 0.076 | [10] 0.011

TRMT2A (UniProt Q8IZ69)
inactive: [1] -0.014 | [2] -0.144 | [3] 0.019 | [4] 0.041 | [5] -0.018 | [6] 0.019 | [7] 0.098 | [8] 0.043 | [9] 0.007 | [10] 0.007

TBRG4 (UniProt Q969Z0)
inactive: [1] 0.017 | [2] -0.089 | [3] 0.007 | [4] 0.071 | [5] -0.018 | [6] 0.01 | [7] -0.013 | [8] 0.037 | [9] -0.008 | [10] -0.015

UBE4A isoform 2 (UniProt Q14139)
inactive: [1] 0 | [2] -0.087 | [3] 0.029 | [4] 0.011 | [5] -0.073 | [6] 0.018 | [7] -0.102 | [8] 0.018 | [9] 0.013 | [10] -0.041

UBR5 (UniProt O95071)
inactive: [1] -0.011 | [2] -0.084 | [3] 0.002 | [4] 0.016 | [5] 0 | [6] 0.025 | [7] -0.044 | [8] -0.028 | [9] -0.005 | [10] 0.014

TROAP (UniProt Q12815)
Sequence of UniProt Q12815 (Q12815 whole entry, looked up): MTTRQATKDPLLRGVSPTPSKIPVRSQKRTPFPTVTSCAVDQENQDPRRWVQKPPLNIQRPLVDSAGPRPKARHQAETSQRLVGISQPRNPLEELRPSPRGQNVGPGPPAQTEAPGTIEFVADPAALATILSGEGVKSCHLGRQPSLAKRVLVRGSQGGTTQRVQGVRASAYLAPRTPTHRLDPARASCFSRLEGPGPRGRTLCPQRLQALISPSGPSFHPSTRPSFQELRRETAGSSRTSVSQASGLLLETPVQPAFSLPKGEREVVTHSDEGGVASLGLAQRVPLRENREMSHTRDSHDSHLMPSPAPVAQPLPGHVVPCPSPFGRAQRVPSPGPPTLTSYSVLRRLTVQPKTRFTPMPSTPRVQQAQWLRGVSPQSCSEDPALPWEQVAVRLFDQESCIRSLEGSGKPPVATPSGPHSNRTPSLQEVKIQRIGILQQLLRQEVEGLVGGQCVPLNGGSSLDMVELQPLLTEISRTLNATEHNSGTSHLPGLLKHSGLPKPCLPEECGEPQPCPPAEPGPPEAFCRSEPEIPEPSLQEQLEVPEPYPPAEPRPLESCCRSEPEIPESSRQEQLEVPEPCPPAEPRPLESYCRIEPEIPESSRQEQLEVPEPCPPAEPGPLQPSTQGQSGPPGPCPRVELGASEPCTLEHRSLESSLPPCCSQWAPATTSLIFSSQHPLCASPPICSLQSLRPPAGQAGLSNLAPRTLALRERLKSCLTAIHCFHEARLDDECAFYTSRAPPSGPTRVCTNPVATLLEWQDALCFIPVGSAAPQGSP
inactive: [1] -0.042 | [2] -0.043 | [3] 0.022 | [4] 0.021 | [5] 0.076 | [6] -0.193 | [7] 0.217 | [8] -0.09 | [9] -0.171 | [10] -0.015

TCP11L1 (UniProt Q9NUJ3)
Sequence of UniProt Q9NUJ3 (Q9NUJ3 whole entry, looked up): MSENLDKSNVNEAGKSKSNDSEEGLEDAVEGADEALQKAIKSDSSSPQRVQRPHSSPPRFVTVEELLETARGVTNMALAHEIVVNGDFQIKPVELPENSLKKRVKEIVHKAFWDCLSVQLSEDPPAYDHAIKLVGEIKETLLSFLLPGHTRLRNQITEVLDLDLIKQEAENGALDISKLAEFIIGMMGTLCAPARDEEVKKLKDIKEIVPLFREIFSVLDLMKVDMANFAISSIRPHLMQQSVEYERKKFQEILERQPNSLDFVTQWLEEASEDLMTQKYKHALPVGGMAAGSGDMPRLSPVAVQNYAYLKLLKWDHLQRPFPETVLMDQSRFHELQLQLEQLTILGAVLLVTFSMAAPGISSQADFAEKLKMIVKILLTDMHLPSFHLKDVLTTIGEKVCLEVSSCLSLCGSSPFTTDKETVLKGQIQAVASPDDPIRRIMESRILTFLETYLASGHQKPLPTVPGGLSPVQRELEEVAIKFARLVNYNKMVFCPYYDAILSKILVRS
inactive: [1] -0.098 | [2] -0.006 | [3] 0.029 | [4] 0.023 | [5] -0.064 | [6] 0.006 | [7] -0.064 | [8] -0.022 | [9] 0.032 | [10] -0.001

TK1 (UniProt P04183)
inactive: [1] -0.051 | [2] 0.004 | [3] 0.006 | [4] -0.011 | [5] 0.032 | [6] -0.018 | [7] -0.025 | [8] -0.002 | [9] 0.017 | [10] 0.013

TELO2 (UniProt Q9Y4R8)
Sequence of UniProt Q9Y4R8 (Q9Y4R8 whole entry, looked up): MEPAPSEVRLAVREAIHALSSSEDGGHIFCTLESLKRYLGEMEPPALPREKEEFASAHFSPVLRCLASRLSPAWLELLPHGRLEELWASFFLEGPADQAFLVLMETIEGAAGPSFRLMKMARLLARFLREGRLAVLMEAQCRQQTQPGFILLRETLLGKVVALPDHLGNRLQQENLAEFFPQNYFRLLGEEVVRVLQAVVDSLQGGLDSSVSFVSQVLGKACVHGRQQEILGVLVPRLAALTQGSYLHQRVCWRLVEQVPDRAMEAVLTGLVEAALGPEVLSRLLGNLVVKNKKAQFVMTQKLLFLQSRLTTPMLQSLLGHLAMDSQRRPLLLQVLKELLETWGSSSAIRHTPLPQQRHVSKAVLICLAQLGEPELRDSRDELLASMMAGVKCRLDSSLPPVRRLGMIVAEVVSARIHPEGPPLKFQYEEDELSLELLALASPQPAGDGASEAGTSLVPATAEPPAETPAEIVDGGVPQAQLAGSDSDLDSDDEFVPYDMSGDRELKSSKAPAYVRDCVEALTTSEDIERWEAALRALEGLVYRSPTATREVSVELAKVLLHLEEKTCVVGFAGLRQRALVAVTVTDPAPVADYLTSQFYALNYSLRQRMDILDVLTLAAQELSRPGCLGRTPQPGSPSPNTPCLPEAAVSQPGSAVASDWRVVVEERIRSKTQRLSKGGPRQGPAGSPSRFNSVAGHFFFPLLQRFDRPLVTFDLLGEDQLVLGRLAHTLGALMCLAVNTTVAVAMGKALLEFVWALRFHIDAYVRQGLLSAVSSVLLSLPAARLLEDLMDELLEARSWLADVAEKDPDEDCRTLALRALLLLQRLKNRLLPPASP
inactive: [1] -0.01 | [2] -0.164 | [3] 0.035 | [4] -0.008 | [5] -0.036 | [6] 0.003 | [7] 0.139 | [8] 0.008 | [9] -0.009 | [10] 0.011

TPST2 (UniProt O60704)
Sequence of UniProt O60704 (O60704 whole entry, looked up): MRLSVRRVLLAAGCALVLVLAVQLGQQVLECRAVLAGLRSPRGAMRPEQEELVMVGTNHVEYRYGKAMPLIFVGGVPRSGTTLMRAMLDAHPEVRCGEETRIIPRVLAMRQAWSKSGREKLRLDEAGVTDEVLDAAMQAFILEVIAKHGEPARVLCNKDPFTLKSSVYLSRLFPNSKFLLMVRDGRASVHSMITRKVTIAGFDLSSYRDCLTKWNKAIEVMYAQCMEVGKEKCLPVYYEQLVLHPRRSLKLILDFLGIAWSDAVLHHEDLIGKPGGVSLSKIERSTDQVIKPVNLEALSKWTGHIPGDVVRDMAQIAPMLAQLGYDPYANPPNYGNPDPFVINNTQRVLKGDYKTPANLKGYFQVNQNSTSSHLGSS
inactive: [1] -0.107 | [2] 0.059 | [3] 0.041 | [4] -0.038 | [5] -0.02 | [6] 0.03 | [7] -0.049 | [8] 0.478 | [9] 0.025 | [10] 0.072

TMOD1 (UniProt P28289)
Sequence of UniProt P28289 (P28289 whole entry, looked up): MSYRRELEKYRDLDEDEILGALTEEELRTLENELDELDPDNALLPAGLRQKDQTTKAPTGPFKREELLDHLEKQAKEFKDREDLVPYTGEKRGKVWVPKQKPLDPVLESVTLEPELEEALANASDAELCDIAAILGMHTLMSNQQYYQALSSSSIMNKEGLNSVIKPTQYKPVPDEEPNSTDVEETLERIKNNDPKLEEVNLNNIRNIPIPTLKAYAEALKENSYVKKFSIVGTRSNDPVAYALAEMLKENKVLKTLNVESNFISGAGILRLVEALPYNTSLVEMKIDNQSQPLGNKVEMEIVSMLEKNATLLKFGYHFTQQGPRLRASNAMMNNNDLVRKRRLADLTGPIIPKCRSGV
inactive: [1] 0.017 | [2] -0.081 | [3] 0.042 | [4] 0.046 | [5] -0.009 | [6] -0.004 | [7] -0.002 | [8] 0.014 | [9] 0.016 | [10] -0.008

TBC1D8B (UniProt Q0IIM8)
inactive: [1] -0.134 | [2] 0.051 | [3] -0.017 | [4] -0.057 | [5] 0.078 | [6] -0.032 | [7] 0.033 | [8] 0.11 | [9] 0.026 | [10] 0.008

TUBB2A (UniProt Q13885)
inactive: [1] -0.007 | [2] -0.062 | [3] -0.021 | [4] 0.006 | [5] -0.008 | [6] 0.01 | [7] 0.071 | [8] -0.005 | [9] -0.001 | [10] -0.006

TUBGCP2 isoform 4 (UniProt Q9BSJ2)
Sequence of UniProt Q9BSJ2 (Q9BSJ2 whole entry, looked up): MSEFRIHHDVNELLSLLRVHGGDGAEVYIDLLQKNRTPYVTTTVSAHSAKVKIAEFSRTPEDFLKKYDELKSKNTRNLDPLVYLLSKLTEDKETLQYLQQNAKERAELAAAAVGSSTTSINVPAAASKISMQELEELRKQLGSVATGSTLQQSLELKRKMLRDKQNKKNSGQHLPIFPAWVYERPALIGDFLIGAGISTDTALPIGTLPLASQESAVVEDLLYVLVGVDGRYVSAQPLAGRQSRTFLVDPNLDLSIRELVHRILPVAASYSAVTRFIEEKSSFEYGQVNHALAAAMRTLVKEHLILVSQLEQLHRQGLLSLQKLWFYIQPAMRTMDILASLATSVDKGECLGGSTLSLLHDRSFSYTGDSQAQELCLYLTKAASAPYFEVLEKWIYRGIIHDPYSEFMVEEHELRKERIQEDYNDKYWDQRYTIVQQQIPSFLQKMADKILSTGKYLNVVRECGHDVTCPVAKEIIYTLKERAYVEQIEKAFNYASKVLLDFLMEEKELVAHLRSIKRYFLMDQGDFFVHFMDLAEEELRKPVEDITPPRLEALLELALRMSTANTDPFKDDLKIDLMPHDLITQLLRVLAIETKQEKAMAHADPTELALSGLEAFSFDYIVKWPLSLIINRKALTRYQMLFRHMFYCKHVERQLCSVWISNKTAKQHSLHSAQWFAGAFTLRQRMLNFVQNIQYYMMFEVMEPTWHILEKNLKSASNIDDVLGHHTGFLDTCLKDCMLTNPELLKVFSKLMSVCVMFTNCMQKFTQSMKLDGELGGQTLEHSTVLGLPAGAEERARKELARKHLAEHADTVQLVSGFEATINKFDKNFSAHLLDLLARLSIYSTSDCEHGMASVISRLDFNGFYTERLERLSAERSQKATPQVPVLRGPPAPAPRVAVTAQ
inactive: [1] -0.007 | [2] -0.008 | [3] 0.053 | [4] 0.032 | [5] 0.003 | [6] 0.045 | [7] -0.026 | [8] 0.021 | [9] 0.017 | [10] -0.018

TCF3 (UniProt P15923)
inactive: [1] -0.039 | [2] -0.066 | [3] 0.034 | [4] 0.089 | [5] 0.19 | [6] 0.135 | [7] -0.051 | [8] 0.047 | [9] 0.027 | [10] 0.023

TRIM23 (UniProt P36406)
inactive: [1] -0.071 | [2] 0.023 | [3] 0.017 | [4] -0.008 | [5] 0.354 | [6] -0.063 | [7] 0.06 | [8] -0.014 | [9] 0.154 | [10] 0.057

TBC1D23 (UniProt Q9NUY8)
inactive: [1] 0 | [2] -0.076 | [3] 0.025 | [4] -0.006 | [5] 0.05 | [6] -0.009 | [7] -0.019 | [8] -0.014 | [9] 0.002 | [10] -0.006
